The target of assay [1] is Cellular tumor antigen p53 (Homo sapiens) (UniProt P04637). Nature of the assay: TOX21_p53_BLA_p2_ratio: Tox21 HCT-116 p53 Agonism Beta-lactamase Assay, Ratio, Phase 2 (AID 2283592). In a few lines:
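In this cell-based reporter format, HCT116 cells were dosed with chemicals delivered from DMSO by 217-fold dilution and incubated 16 h at 37C. Emission at 460 and 530 nm after 2 h CCF4-AM loading provided the ratio, fitted upward versus DMSO.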

Assay [2] in a line: TOX21_p53_BLA_p3_viability: Viability Assessment in the Tox21 HCT-116 p53 Agonism Beta-lactamase Assay, Phase 3 (AID 2283593).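 Note: cells exposed to compound for 16 h before reading.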 In a few lines: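 HCT-116 cells (4000/well) rested 5 h at 37C, then got DMSO compounds by pin tool (217-fold dilution) for 16 h at 37C, 5% CO2. After the bla read, CellTiter-Glo was added and luminescence read at 30 min, room temperature.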
Assay [3] concerns the target Cellular tumor antigen p53 (Homo sapiens) (UniProt P04637). Nature of the assay: TOX21_p53_BLA_p3_ratio: Tox21 HCT-116 p53 Agonism Beta-lactamase Assay, Ratio, Phase 3 (AID 2283596). In a few lines: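 HCT116 p53-bla cells (4000/well) given compound in DMSO (217-fold dilution) after 5 h, incubated 16 h at 37C. CCF4-AM substrate 2 h at room temperature; 460/530 nm emission ratio, gain fitted against DMSO.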

Assay [4] can be described thus: TOX21_p53_BLA_p4_viability: Viability Assessment in the Tox21 HCT-116 p53 Agonism Beta-lactamase Assay, Phase 4 (AID 2283597).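 Note: hits lower the luminescence signal meaning cytotoxicity.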 In a few lines: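 We seeded HCT116 p53 reporter cells at 4000/well and waited 5 h. We then added compounds in DMSO at a 217-fold dilution and incubated for 16 h. Viability was read as CellTiter-Glo luminescence after 30 min at RT.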
Assay [5] addresses Cellular tumor antigen p53 (Homo sapiens) (UniProt P04637). Nature of the assay: TOX21_p53_BLA_p4_ratio: Tox21 HCT-116 p53 Agonism Beta-lactamase Assay, Ratio, Phase 4 (AID 2283601). In a few lines:
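HCT116 cells carrying an inducible beta-lactamase reporter were plated at 4000 cells/well, rested 5 h, then exposed to compounds in DMSO (217-fold dilution) for 16 h at 37C. CCF4-AM substrate was loaded 2 h at room temperature; 460/530 nm emission ratio scored gain-of-signal versus DMSO.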

In assay [6] the target is PGR (gene 5241) (UniProt P06401). Nature of the assay: TOX21_PR_BLA_Followup_Agonist_ratio: Tox21 HEK293 Progesterone Receptor (PR) Agonism Beta-lactamase Follow-Up Assay, Ratio (AID 2283933). In a few lines:
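HEK293T PR-UAS-bla, 2% CS-FBS; 6 hr preincubation, cpd/DMSO pinned, 16 hr 37C/5% CO2; LiveBLAzer B/G 2 hr RT; FRET ch2/ch1 ratio, agonist direction vs DMSO. Viability by CellTiter-Glo in same wells.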

For assay [7] the target is unchanged. Nature of the assay: TOX21_PR_BLA_Followup_Antagonist_ratio: Tox21 HEK293 Progesterone Receptor (PR) Antagonism Beta-lactamase Follow-Up Assay, Ratio (AID 2283934). A digest of the protocol: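 HEK293T PR-UAS-bla, 2% CS-FBS; 6 hr plating, then cpd + R5020 (1 nM final), 16 hr 37C/5% CO2. B/G FRET substrate 2 h RT. Ratio ch2/ch1 vs DMSO; CellTiter-Glo viability multiplexed, autofluorescence checked.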

The nature of assay [8]: TOX21_PR_BLA_Followup_Agonist_viability: Viability Assessment in the Tox21 HEK293 Progesterone Receptor (PR) Agonism Beta-lactamase Follow-Up Assay (AID 2283935).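 Note: signal loss means lower viability so actives are cytotoxic.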 In a few lines:
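HEK293T PR-UAS-bla, 3,000 cells/well, 2% CS-FBS; 6 hr pre-incubation; cpd in DMSO, 16 hr 37C; LiveBLAzer 2 hr RT, then CellTiter-Glo 30 min RT, luminescence. Decrease = lost viability.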

A short description of assay [9]: TOX21_PR_BLA_Followup_Antagonist_viability: Viability Assessment in the Tox21 HEK293 Progesterone Receptor (PR) Antagonism Beta-lactamase Follow-Up Assay (AID 2283936).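 Note: hits lower the luminescence signal meaning cytotoxicity.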 A digest of the protocol:
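PR-UAS-bla HEK293T cells (3,000/well, 2% charcoal-stripped FBS) given compound plus R5020 agonist, 16 h at 37C. CellTiter-Glo added after bla read, 30 min at room temperature; luminescence loss indicates cytotoxicity.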

Assay [10] concerns the target PGR (gene 5241) (UniProt P06401). Nature of the assay: TOX21_PR_LUC_Followup_Agonist: Tox21 HEK293 Progesterone Receptor (PR) Agonism Luciferase Follow-Up Assay (AID 2283937; active = hit-call score of the fitted dose curve at least 0.9, where 1 is the maximum; inactive = score below 0.9). In a few lines: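 Cells: HEK293-PR-A-luc, 3,000/well, 10% charcoal-stripped FBS assay medium. Compound added after 5 h; 16 h, 37C, 0% CO2. ONE-Glo luciferase, luminescence. Positive fit vs DMSO.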

The target is the same in assay [11]. Nature of the assay: TOX21_PR_LUC_Followup_Antagonist: Tox21 HEK293 Progesterone Receptor (PR) Antagonism Luciferase Follow-Up Assay (AID 2283938).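 Note: curve fitted upward as signal gain over DMSO baseline despite antagonist label.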 A digest of the protocol: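 Luminescence from ONE-Glo reagent, measured after 30 min at room temperature, served as readout. Cells (HEK293 carrying PR-A-luc) had been treated 16 h at 37C with DMSO-dissolved compounds. Activity was fitted against DMSO controls.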

Assay [12] is described as follows: TOX21_PR_LUC_Followup_Agonist_viability: Viability Assessment in the Tox21 HEK293 Progesterone Receptor (PR) Agonism Luciferase Follow-Up Assay (AID 2283941).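 Note: loss of signal means cytotoxicity so actives lower viability.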 A digest of the protocol:
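Cells were kept 5 days in charcoal-stripped serum medium before plating HEK293-PR-A-luc at 3,000 cells/well. After 5 h they received DMSO-dissolved compound and incubated 16 h at 37C. Viability was taken from CellTiter-Glo ATP luminescence.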

The target in assay [13] is Cellular tumor antigen p53 (Homo sapiens) (UniProt P04637). Nature of the assay: TOX21_p53_BLA_p5_ratio: Tox21 HCT-116 p53 Agonism Beta-lactamase Assay, Ratio, Phase 5 (AID 2283599). A digest of the protocol: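 HCT-116 cells carrying a p53-inducible beta-lactamase reporter were seeded at 4000 cells/well and dosed after 5 h with compound in DMSO (217-fold dilution). After 16 h at 37C, CCF4-AM substrate was added for 2 h, and the 460/530 nm emission ratio was scored as gain-of-signal versus DMSO.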
Cellular tumor antigen p53 (Homo sapiens), sequence (P04637 whole entry, looked up): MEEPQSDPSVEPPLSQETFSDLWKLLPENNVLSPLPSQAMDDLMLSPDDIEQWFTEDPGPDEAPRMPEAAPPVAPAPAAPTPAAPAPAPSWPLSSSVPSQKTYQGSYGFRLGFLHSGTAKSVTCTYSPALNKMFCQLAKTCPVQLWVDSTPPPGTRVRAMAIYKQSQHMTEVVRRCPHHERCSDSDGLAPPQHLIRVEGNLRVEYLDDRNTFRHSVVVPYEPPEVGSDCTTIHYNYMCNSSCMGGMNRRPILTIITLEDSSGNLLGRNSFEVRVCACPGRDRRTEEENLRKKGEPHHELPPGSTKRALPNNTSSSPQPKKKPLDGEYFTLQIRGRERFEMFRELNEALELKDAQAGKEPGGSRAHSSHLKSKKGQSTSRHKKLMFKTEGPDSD

A short description of assay [14]: TOX21_p53_BLA_p5_viability: Viability Assessment in the Tox21 HCT-116 p53 Agonism Beta-lactamase Assay, Phase 5 (AID 2283600). In a few lines:
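Compounds, pinned from DMSO at 217-fold dilution, were left on the cells for 16 h. The viability endpoint was ATP content measured by CellTiter-Glo luminescence, where falling signal reflects cytotoxicity.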

In assay [15] the target is Thyroid hormone receptor alpha (Rattus norvegicus) + Thyroid hormone receptor beta (Rattus norvegicus) (UniProt P18113+P63059). Nature of the assay: TOX21_TR_LUC_GH3_Antagonist_Followup: Tox21 GH3 Thyroid Hormone Receptor Antagonism Luciferase Follow-Up Assay (AID 2283942). A digest of the protocol:
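Rat pituitary GH3 cells with a TRα/TRβ-driven luciferase reporter, 5 h attachment, then 15 concentrations (92 uM to 5nM final) plus 1.0 nM T3 agonist, 24 h at 37C/5% CO2. ONE-Glo luminescence; signal change fitted against DMSO baseline.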

The target in another assay is THRA (gene 7067) (UniProt P10827). Nature of the assay: TOX21_TRA_COA_Antagonist_Followup_ratio: Tox21 Thyroid Hormone Receptor alpha Antagonism through Coactivator Recruitment Follow-Up Assay, Ratio (AID 2283953). A digest of the protocol:
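520:495 nm emission ratio (excitation 340 nm) reports fluorescein-SRC-2 peptide recruitment to GST-TRα LBD by TR-FRET with Tb anti-GST antibody. Values were normalized to DMSO (0%) and T3 control wells (100%); loss of signal indicated antagonism.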

Assay [16] addresses THRB (gene 7068) (UniProt P10828). Nature of the assay: TOX21_TRB_BLA_Antagonist_Followup_ratio: Tox21 Thyroid Hormone Receptor beta Antagonism Beta-lactamase (BLA) Follow-Up Assay, Ratio (AID 2283958). A digest of the protocol: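 HEK293T TRb-bla (GAL4 DBD + hTRβ LBD), 2% cs-FBS phenol red-free DMEM, 5 h attach; cpds 11-pt triplicate, 18 h 37C; CCF4-AM 2 h RT; 460/530 ratio vs DMSO; CellTiter-Glo viability same wells.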

A short description of assay [17]: TOX21_TRB_BLA_Antagonist_Followup_viability: Viability Assessment in the Tox21 Thyroid Hormone Receptor beta Antagonism Beta-lactamase (BLA) Follow-Up Assay (AID 2283961). A digest of the protocol:
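Viability read as CellTiter-Glo ATP luminescence (loss of signal = cytotoxicity) in the same plates as the TRβ-bla readout. TRβ-LBD/GAL4 UAS-bla HEK293T cells were exposed to compounds, 11 concentrations in triplicate, for 18 h at 37C/5% CO2.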

In assay [18] the target is THRB (gene 7068) (UniProt P10828). Nature of the assay: TOX21_TRB_COA_Antagonist_Followup_ratio: Tox21 Thyroid Hormone Receptor beta Antagonism through Coactivator Recruitment Follow-Up Assay, Ratio (AID 2283967). In a few lines: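 Cell-free TR-FRET coactivator recruitment with GST-tagged TRβ LBD (5.0 nM) and fluorescein-labeled SRC-2 peptide (200 nM) detected by terbium anti-GST antibody (2 nM). The 520:495 nm emission ratio was normalized to DMSO (0%) and T3 (100%).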
THRB (gene 7068), sequence (P10828 whole entry, looked up, the tested form may be a part): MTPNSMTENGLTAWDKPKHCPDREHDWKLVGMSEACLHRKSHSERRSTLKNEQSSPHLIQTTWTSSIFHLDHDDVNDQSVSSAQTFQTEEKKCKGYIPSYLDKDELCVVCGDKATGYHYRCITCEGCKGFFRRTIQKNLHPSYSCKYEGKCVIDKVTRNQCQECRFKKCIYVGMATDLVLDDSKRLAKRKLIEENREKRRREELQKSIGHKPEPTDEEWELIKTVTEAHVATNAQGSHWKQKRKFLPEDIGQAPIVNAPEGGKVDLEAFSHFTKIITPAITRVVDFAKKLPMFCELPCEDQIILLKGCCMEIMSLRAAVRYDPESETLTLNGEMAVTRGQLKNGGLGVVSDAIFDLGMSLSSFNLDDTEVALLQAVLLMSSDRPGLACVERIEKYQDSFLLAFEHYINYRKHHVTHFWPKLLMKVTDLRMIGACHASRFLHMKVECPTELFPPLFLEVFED

The target of assay [19] is Retinoic acid receptor RXR-alpha (Homo sapiens) (UniProt P19793). Nature of the assay: TOX21_TR_RXR_BLA_Antagonist_Followup_ratio: Tox21 Thyroid Hormone Receptor beta Retinoid X Receptor alpha (RXRa) Antagonism Beta-lactamase (BLA) Follow-Up Assay, Ratio (AID 2283972). In a few lines: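 Beta-lactamase reporter readout as cleaved/uncleaved substrate ratio (460:530 nm) after 2 h substrate loading at room temperature. GAL4-RXRa bla HEK293T cells were exposed 16 h at 37C to 11-point compound series; loss of signal scored against DMSO baseline.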
Retinoic acid receptor RXR-alpha (Homo sapiens), sequence (P19793 whole entry, looked up, the tested form may be a part): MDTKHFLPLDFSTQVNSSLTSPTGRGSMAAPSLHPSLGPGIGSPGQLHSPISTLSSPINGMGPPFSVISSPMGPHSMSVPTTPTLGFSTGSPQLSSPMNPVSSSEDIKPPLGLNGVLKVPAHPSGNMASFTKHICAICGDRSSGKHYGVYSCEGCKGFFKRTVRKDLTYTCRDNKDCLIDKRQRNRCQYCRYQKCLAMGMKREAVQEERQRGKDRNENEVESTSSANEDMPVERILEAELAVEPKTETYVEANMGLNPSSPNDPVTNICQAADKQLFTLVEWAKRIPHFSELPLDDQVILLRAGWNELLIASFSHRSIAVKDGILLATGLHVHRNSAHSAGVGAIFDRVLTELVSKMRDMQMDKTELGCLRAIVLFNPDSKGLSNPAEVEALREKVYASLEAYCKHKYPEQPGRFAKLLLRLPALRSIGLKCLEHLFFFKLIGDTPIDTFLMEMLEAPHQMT

Assay [20] is described as follows: TOX21_TR_RXR_BLA_Antagonist_Followup_viability: Viability Assessment in the Tox21 Thyroid Hormone Receptor beta Retinoid X Receptor alpha (RXRa) Antagonism Beta-lactamase (BLA) Follow-Up Assay (AID 2283979). A digest of the protocol: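 RXRa-UAS-bla HEK293T cells seeded 2,500/well in phenol red-free DMEM with 2% charcoal-stripped FBS, attached 5 h, then exposed to compounds at 11 concentrations in triplicate for 16 h at 37C/5% CO2. Viability read by CellTiter-Glo ATP luminescence; bidirectional fit versus DMSO.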

The text below walks through data of PubChem BioAssay (EPA / NIEHS).

Structures are written as SMILES. Values joined by “and” are separate entries in the source; they are usually repeats but may differ in a detail not shown here. Equal entries are not always repeated. Records with an inconclusive call do not appear. Active and inactive are the calls of the source. Rule for the calls, unless noted: active = hit-call score of the fitted dose curve at least 0.9, where 1 is the maximum; inconclusive = response in the unintended direction; inactive = score below 0.9.

PGR (gene 5241), sequence (P06401 whole entry, looked up): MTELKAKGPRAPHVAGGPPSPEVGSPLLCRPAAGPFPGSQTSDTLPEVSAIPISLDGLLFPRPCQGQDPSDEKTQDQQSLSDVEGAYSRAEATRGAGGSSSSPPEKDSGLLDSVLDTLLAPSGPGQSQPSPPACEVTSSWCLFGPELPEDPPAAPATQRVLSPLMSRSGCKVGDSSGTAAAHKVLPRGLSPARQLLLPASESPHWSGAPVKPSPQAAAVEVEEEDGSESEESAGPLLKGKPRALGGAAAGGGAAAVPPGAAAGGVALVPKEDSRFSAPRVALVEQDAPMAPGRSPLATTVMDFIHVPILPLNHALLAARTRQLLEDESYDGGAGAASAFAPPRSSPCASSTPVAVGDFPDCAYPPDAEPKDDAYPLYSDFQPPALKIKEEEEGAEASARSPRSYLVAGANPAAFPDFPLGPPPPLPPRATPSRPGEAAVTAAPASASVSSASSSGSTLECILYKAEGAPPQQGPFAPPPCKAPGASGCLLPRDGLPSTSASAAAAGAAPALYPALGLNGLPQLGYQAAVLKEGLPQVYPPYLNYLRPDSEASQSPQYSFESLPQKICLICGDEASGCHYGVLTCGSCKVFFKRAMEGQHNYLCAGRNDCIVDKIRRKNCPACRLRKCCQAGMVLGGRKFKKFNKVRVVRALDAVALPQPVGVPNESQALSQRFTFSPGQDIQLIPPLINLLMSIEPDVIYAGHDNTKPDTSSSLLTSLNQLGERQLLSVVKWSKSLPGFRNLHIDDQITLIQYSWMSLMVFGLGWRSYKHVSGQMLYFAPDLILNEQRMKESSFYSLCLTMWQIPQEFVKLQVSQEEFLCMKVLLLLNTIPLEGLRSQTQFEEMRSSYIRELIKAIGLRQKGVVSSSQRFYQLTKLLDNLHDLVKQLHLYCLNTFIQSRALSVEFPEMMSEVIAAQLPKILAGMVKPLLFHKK
THRA (gene 7067), sequence (P10827 whole entry, looked up, the tested form may be a part): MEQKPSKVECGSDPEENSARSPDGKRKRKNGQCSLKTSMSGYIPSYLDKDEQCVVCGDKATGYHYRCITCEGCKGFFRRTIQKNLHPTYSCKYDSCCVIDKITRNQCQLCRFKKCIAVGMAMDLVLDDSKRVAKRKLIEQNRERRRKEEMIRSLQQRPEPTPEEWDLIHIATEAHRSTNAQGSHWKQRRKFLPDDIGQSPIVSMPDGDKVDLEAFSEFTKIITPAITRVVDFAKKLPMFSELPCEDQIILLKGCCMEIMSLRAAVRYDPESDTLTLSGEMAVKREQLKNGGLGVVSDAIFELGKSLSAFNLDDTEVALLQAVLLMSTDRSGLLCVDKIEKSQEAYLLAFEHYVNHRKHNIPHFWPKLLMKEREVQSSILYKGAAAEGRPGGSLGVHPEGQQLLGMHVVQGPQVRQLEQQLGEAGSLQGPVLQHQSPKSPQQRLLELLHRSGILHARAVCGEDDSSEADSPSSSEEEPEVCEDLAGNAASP

Turning to `O=C1C(Cl)C(CCl)CN1c1cccc(C(F)(F)F)c1` (stereo not drawn), the result (in [1]; in [2]; in [3]; in assay [4]; in assay [5]; with PGR (gene 5241) [6]) was inactive. For the same molecule, the outcome (with PGR (gene 5241) [7]; in assay [8]; in [9]; with PGR (gene 5241) [10]; in the assay with PGR (gene 5241) [11]; in assay [12]) was inactive.
On to `S=C(SSC(=S)N1CCCCC1)N1CCCCC1`, for which the outcome in assay [1], in [2], in assay [3], in [4], in assay [13] and in [14] was inactive. In assay [5], the outcome was inactive.
For `O=C(O)CCCO`, the result in assay [1], in assay [2], in assay [3], in [4], in assay [13] and in assay [5] was inactive.
Consider `Oc1ccc2c3c1O[C@H]1[C@@H](O)C=C[C@H]4[C@H](C2)NCC[C@@]341`, for which the outcome in assay [1], in assay [2], in [3], in assay [4], in [13] and in assay [14] was inactive.
As for `CCCCCCI`, the result in [1], in [2], in assay [3], in assay [4], in assay [13] and in [14] was inactive. The outcome in assay [5] was inactive.
Turning to `ClCOCCl`, the outcome in assay [1], in [2], in assay [3], in assay [13] and in assay [14] was inactive.
A word on the AC50: it is the concentration at which the activity in the assay is half-maximal. As to `O=c1[nH]cc(N(CCCl)CCCl)c(=O)[nH]1`, the result in assay [1], in assay [2], in [4] and in assay [13] was inactive. Moreover, in assay [3], the AC50 is 23 µM (active).
Turning to `N[C@@H](Cc1ccc(N(CCCl)CCCl)cc1)C(=O)O`, the AC50 in [1] is 26.6 µM (active) and 25.6 µM (active); in assay [3], 20.2 µM (active) and 24.6 µM (active); in assay [13], 32.6 µM (active) and 29.2 µM (active); in assay [5], 22.7 µM (active) and 30.4 µM (active). The molecule was called inactive in assay [2], in [4] and in assay [14].
`c1cncc([C@@H]2CCCCN2)c1`: the outcome in [1] and in [2] was inactive.
With `CNC(C)Cc1ccccc1` (stereo not drawn), the result in assay [1], in assay [2], in assay [3] and in [13] was inactive.
For `CN1C(=O)[C@@H](NC(=O)c2cc3ccccc3[nH]2)N=C(c2ccccc2)c2ccccc21`, the outcome in [1], in assay [2], in assay [3], in assay [4], in [13] and in assay [5] was inactive. Moreover, the result (in assay [15]; with THRA (gene 7067); in assay [17]; with THRB (gene 7068) [18]; in [19]; in [20]) was inactive. In addition, the AC50 in the assay with THRB (gene 7068) [16] is 10.7 µM (active).
In the case of `Cc1cc(Cl)ccc1N=CN(C)C`, the result in assay [1], in assay [2], in assay [3], in assay [4], in assay [13] and in [14] was inactive. Further, the result in assay [5] was inactive.
As for `CN(C)[C@H](Cc1ccccc1)c1ccccc1`, the outcome in assay [1], in assay [3], in [13] and in assay [14] was inactive. For the same molecule, in assay [2], the AC50 is 37.9 µM (active).
With `O=C(Cl)c1ccccc1`, the result in [1], in [2], in assay [3], in assay [4], in [13] and in assay [14] was inactive. Moreover, the outcome in [5] was inactive.
